Results published in PubChem BioAssay (NCATS).
Inconclusive results are not listed. Activity calls are given as the source filed them. Calls come from the whole dose curve; as a rule, active = well fitted cell-killing curve with a large enough effect; inconclusive = small, poorly fitted or top-dose-only effect; inactive = flat fitted curve, though single readings scatter.

assay: qHTS of pediatric cancer cell lines to identify multiple opportunities for drug repurposing: Primary screen for DAOY cells (AID 1347090); details: DAOY medulloblastoma viability, CellTiter-Glo luminescence, 48 h; series mostly up to 46 µM; activity change, negative = cytotoxic: at the top concentration; note: nearly all actives have a fitted effect of over 55% in size
Excerpt: Drug repurposing or repositioning has been offered as a strategy for drug development in oncology programs. This approach has special potential for childhood cancers and other rare or orphan diseases, where the expected return on new drug development has been a disincentive to pharmaceuticals.
In this project we exploit the poly-pharmacology of drugs to discover new indications via phenotypic screening of a panel of 19 well-characterized cell lines derived from solid tumors seen in children and adolescents. The goal is to identify approved drugs with previously unrecognized anticancer properties that has the potential to reveal new mechanisms and biological processes involved in carcinogenesis or drug resistance. We employed a titration-based paradigm (quantitative high-throughput screening or qHTS), where all compounds were tested at multiple concentrations for their effect on cell viability. Concentration-response curves (CRCs) were derived directly from the primary screen, and both potency and efficacy values were used to identify compounds with robust bioactivity profiles. We screened the NIH Chemical Genomics Center (NCGC) Pharmaceutical Collection (NPC) and Mechanism Interrogation Plate (MIPE) small molecule collections of approved and investigational compounds against these cell lines; and measured metabolically active cells after 48 hours of compound treatment as a proxy for cell viability.
Assay Submitter: Nathalia J. Martinez, National Center for Advancing Translational Sciences, National Institutes of Health, Rockville, MD, USA; email: natalia.martinez@nih.gov
[1] Shen, M et al. Quantitative high-throughput phenotypic screening of pediatric cancer cell lines identifies multiple opportunities for drug repurposing. Oncotarget 2017 Dec 19;9(4):4758-4772. PMID 29435139.
The cells were obtained from University of North Carolina (UNC), Pediatric Preclinical Testing Program (PPT), and Coriell Institute (CI).
qHTS cell viability assay:
Cells were assayed in growth media at a density of 500-1,000 cells/well. Five microliters of cells were dispensed into 1,536-well, white, solid-bottom, TC-treated plates (Greiner Bio One) using a multidrop dispenser and incubated at 37 degrees C, 5% CO2, under a humidified atmosphere for 5 hours. Twenty-three nanoliters of compounds and controls (neutral control DMSO or positive control bortezomib at final concentration of 2.3 µM) were subsequently transferred by Kalypsys pintool. For primary screens, the MIPE collection was tested at 11-point dilutions (final concentrations range from 0.78 nM to 46 µM) and the NPC collection at 8-point dilutions (final concentrations range from 0.59 nM to 46 µM). Compounds tested in follow-up screens were assayed at 11-point dilutions. Cells were incubated for 48 hours, followed by addition of 3 uL of CellTiter-Glo (Promega). After a 15 min incubation at room temperature, samples were analyzed for luminescence intensity using a ViewLux High-throughput CCD imager equipped with clear filters.
Potency is the fitted concentration of half-maximal effect.

Row | SMILES | activity change, negative = cytotoxic | Potency
1 | C[C@@H]1CN(c2c(F)c(F)c3c(=O)c(C(=O)O)cn(C4CC4)c3c2F)C[C@H](C)N1 | 16.9% [at 16.1 µM] (inactive) | –
2 | CN(N=O)C(=O)N[C@@H]1[C@@H](O)[C@H](O)[C@@H](CO)O[C@@H]1O | 1.87% (inactive) | –
3 | CN(C)CCOC(C)(c1ccccc1)c1ccccn1 (stereo not given) | 0.519% (inactive) | –
4 | CC[C@H]1CN2CCc3cc(OC)c(OC)cc3[C@@H]2C[C@@H]1C[C@H]1NCCc2cc(OC)c(OC)cc21 | – | 1.06 µM (active)
5 | CC(O)CN(CCN(CC(C)O)CC(C)O)CC(C)O (stereo not given) | 6.07% (inactive) | –
6 | CC1(C)OC(=O)NC1=O | 2.85% (inactive) | –
7 | CCN(CC)CCNC(C(=O)OCCC(C)C)c1ccccc1 (stereo not given) | 12.8% (inactive) | –
8 | CCOC(=O)[C@H](CCc1ccccc1)N[C@@H](C)C(=O)N1C(=O)N(C)C[C@H]1C(=O)O | 6.25% (inactive) | –
9 | CN1CCCCC1CCN1c2ccccc2Sc2ccc(S(C)=O)cc21 (stereo not given) | 0.649% (inactive) | –
10 | CC(C)C(=O)c1c(C(C)C)nn2ccccc12 | 2.55% (inactive) | –
11 | CCN(CC)C(=O)Nc1ccc(OCC(O)CNC(C)(C)C)c(C(C)=O)c1 (stereo not given) | 11.8% (inactive) | –
12 | OCc1cc(C(O)CNCCCCCCOCCCCc2ccccc2)ccc1O (stereo not given) | -5.85% (inactive) | –
13 | O=C(O)c1ccccn1 | -8.31% (inactive) | –
14 | CCCCCCCCCCCCOS(=O)(=O)O | 6.64% (inactive) | –
15 | CCCOC(=O)c1ccccc1 | 14.4% (inactive) | –
16 | Cc1cc(O)cc2c1O[C@](C)(CCC[C@H](C)CCC[C@H](C)CCCC(C)C)CC2 | 9.59% (inactive) | –
17 | Nc1ccc(S(=O)(=O)Nc2ccccc2)cc1 | 4.6% (inactive) | –
18 | CC1(C)[C@@H]2CC[C@@]1(C)C(=O)C2 | 4.11% (inactive) | –
19 | CC(=O)Nc1ccc(/C=N/NC(N)=S)cc1 | 4.4% (inactive) | –
20 | CN(C)CCCO[C@@H]1[C@H]2OC(C)(C)O[C@H]2O[C@@H]1C(O)CO (stereo not given in full) | 8.03% (inactive) | –

Row | SMILES | activity change, negative = cytotoxic | Potency
21 | Nc1ccc(S(=O)(=O)Nc2ccc(Cl)nn2)cc1 | -6.79% (inactive) | –
22 | O=C(CCCN1CCN(c2ccccn2)CC1)c1ccc(F)cc1 | -11.6% (inactive) | –
23 | Cc1cccc(Nc2cc(Cl)nc(SCC(=O)O)n2)c1C | 2.13% (inactive) | –
24 | Cc1cccc(C)c1NC(=O)CN(CC(=O)O)CC(=O)O | 1.29% (inactive) | –
25 | NS(=O)(=O)c1cc2c(cc1Cl)NC(CSCc1ccccc1)=NS2(=O)=O | -5.86% (inactive) | –
26 | CCCCN1CCCC[C@H]1C(=O)Nc1c(C)cccc1C | 3.39% (inactive) | –
27 | CN(C)CCN(Cc1ccccc1)c1ccccn1 | 9.44% (inactive) | –
28 | O=C(Oc1ccccc1C(=O)O)c1ccccc1O | 9.93% (inactive) | –
29 | C[C@@H]1C[C@H]2[C@@H]3C[C@H](F)C4=CC(=O)C=C[C@]4(C)[C@@]3(F)[C@@H](O)C[C@]2(C)[C@@]1(O)C(=O)CO | -1.73% (inactive) | –
30 | C=Cc1c(C)c2cc3[nH]c(cc4nc(cc5nc(cc1[nH]2)C(C)=C5CCC(=O)O)C(CCC(=O)O)=C4C)c(C)c3C=C | -9.91% (inactive) | –
31 | Oc1cccc(O)c1 | 4.94% (inactive) | –
32 | CC(C)(C(=O)O)c1ccc(C(O)CCCN2CCC(C(O)(c3ccccc3)c3ccccc3)CC2)cc1 (stereo not given) | 8.58% (inactive) | –
33 | CSc1ccc2c(c1)N(CCC1CCCCN1C)c1ccccc1S2 (stereo not given) | – | 16.8 µM (active)
34 | O=C(O)c1ccccc1-c1ccc(C(F)(F)F)cc1 | 10.3% (inactive) | –
35 | CC(=O)Oc1ccc(C2(c3ccc(OC(C)=O)cc3)C(=O)Nc3ccccc32)cc1 | -1.95% (inactive) | –
36 | OCC(CO)N[C@H]1C[C@](O)(CO)[C@@H](O)[C@H](O)[C@H]1O | 9.07% (inactive) | –
37 | CC(=O)OCC(=O)[C@@]1(O)CC[C@H]2[C@@H]3CCC4=CC(=O)CC[C@]4(C)[C@H]3C(=O)C[C@@]21C | -20.3% (inactive) | –
38 | CCC(=O)Nc1ccc(O)cc1 | 11.2% (inactive) | –
39 | Cc1c(Cl)cccc1Nc1ccccc1C(=O)O | -22% (inactive) | –
40 | CC(CN(C)C)CN1c2ccccc2CCc2ccccc21 (stereo not given) | -2.28% (inactive) | –
